In PubChem BioAssay (NCATS):
Results filed as inconclusive are left out. Activity calls are given as the source filed them. Calls come from the whole dose curve; as a rule, active = well fitted inhibition curve with a large enough effect; inconclusive = small, poorly fitted or top-dose-only effect; inactive = flat fitted curve, though single readings scatter. Where a SMILES comes first, the peptide text is derived from it. [ ]: non-standard residue; d: D form.

Assay: P-glycoprotein substrates identified in KB-8-5-11 adenocarcinoma cell line, qHTS therapeutic library screen (AID 1346987); note: nearly all actives have a fitted effect of over 65% in size
Conditions: KB-8-5-11 (P-gp overexpressing) viability, CellTiter-Glo, 72 h; series mostly up to 44.5 µM; activity change, negative = cytotoxicity: at the top concentration
In short: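 Luminescence from CellTiter-Glo, read 5 min after addition, quantified survival of KB-8-5-11 (P-gp-overexpressing) cells exposed to compounds for 72 h. AC50 was derived from concentration-response curves.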
% is set by controls: 0 for no effect and ±100 for the full control effect; potency is the fitted concentration of half-maximal effect.

| SMILES | activity change, negative = cytotoxicity | Potency | outcome |
| --- | --- | --- | --- |
| CC1=C(/C=C/C(C)=C/C=C/C(C)=C/C=C/C=C(C)/C=C/C=C(C)/C=C/C2=C(C)C(=O)CCC2(C)C)C(C)(C)CCC1=O | 8.26% (inactive) |  |  |
| Cc1cc(Nc2ncc(Cl)c(Nc3ccccc3S(=O)(=O)C(C)C)n2)c(OC(C)C)cc1C1CCNCC1 |  | 6.51 µM (active) |  |
| CC(/C=C/C1(O)C2(C)COC1(C)CC(=O)C2)O[C@@H]1O[C@H](CO)[C@@H](O)[C@H](O)[C@H]1O (stereo not given in full) |  |  | inactive [at 17.3 µM] |
| C/C=C/C1=CC2=CC(=O)C(C)(O)C(OC(=O)c3c(C)cc(O)cc3O)C2CO1 (stereo not given) | 6.83% (inactive) |  |  |
| CC1(C)CC[C@]2(C(=O)O)CC[C@]3(C)C(=CCC4[C@@]5(C)CC[C@H](O[C@@H]6O[C@H](C(=O)O)[C@@H](O)[C@H](O)[C@H]6O)C(C)(CO)C5CC[C@]43C)C2C1 (stereo not given in full) | 4.04% [at 17.3 µM] (inactive) |  |  |
| Cc1onc(-c2ccccc2)c1C(=O)N[C@@H]1C(=O)N2[C@@H]1SC(C)(C)[C@@H]2C(=O)O |  | inactive |  |
| CCC(=O)OCC(=O)[C@@]1(OC(=O)CC)[C@H](C)C[C@H]2[C@H]3[C@H]([C@@H](O)C[C@@]21C)[C@@]1(C)C=CC(=O)C=C1C[C@H]3Cl | -8.75% [at 17.3 µM] (inactive) |  |  |
| O=C(/C=C/c1ccc(O)cc1)OCC1=C[C@@H](O)[C@@H]2C=CO[C@@H](O[C@@H]3O[C@H](CO)[C@@H](O)[C@H](O)[C@H]3O)[C@H]12 |  |  | inactive [at 17.3 µM] |
| CC(=O)N[C@H](Cc1ccc(O)cc1)C(=O)N[C@H](CCCN=C(N)N)C(=O)N[C@H](Cc1ccccc1)C(N)=O (Ac-[dY]-[dR]-[dF]-NH2) |  |  | inactive |
| C=CC(C)(C)C12CC3C(=O)NC(Cc4cnc[nH]4)C(=O)N3C1Nc1ccccc12 (stereo not given) | 6.93% (inactive) |  |  |
| C[C@@H](Nc1cc(NS(=O)(=O)N2CCC2)nc(SCc2cccc(F)c2F)n1)[C@@H](O)CO |  |  | inactive |
| CC1CCC23COC(=O)C2=CC(O)CC3C1(C)CCC1=CC(=O)OC1O (stereo not given) |  |  | inactive |
| CC(C)=CC/C=C(/C)[C@H]1CC[C@]2(C)[C@@H]1[C@H](O)CC1[C@@]3(C)CC[C@H](O)C(C)(C)[C@@H]3[C@@H](O[C@@H]3O[C@H](CO)[C@@H](O)[C@H](O)[C@H]3O[C@@H]3O[C@@H](C)[C@H](O)[C@@H](O)[C@H]3O)C[C@]12C (stereo not given in full) |  |  | inactive [at 17.3 µM] |
| C=C1CCC2C(C)(C(=O)O)CC(O)CC2(C)C1CC/C(C)=C/C(=O)O (stereo not given) | 6.48% (inactive) |  |  |
| CC(C)c1cc2c(c(O)c1O[C@@H]1O[C@H](CO)[C@@H](O)[C@H](O)[C@H]1O)CC1(O)CCC(O)C(C)(C)C1CC2 (stereo not given in full) | 8.06% [at 17.3 µM] (inactive) |  |  |
| CC(=O)c1c(C)cc(O[C@@H]2O[C@H](CO)[C@@H](O)[C@H](O)[C@H]2O)cc1O |  |  | inactive |
| C=C1C[C@@]23CC[C@@H]4[C@](C)(C(=O)O)CCC[C@@]4(C)C2=CC[C@H]1C3 |  |  | inactive |
| C#Cc1cnc2[nH]c(=O)n(C(CC)CC)c2n1 | 1.76% (inactive) |  |  |
| CC1(C)S[C@@H]2[C@H](NC(=O)Cc3ccccc3)C(=O)N2[C@H]1C(=O)O | 8.28% (inactive) |  |  |
| O=C(O)c1n[nH]c2c1C[C@H]1C[C@@H]21 |  |  | inactive |
| C=C1CC2(C(=O)O)CC1CCC2C1(C)CCCC2(C)C(=O)OC(O)C21 (stereo not given) |  |  | inactive |
| CC1CCC2C(C(=O)O)=CC3CC(C)(C)CC132 (stereo not given) | 2.88% (inactive) |  |  |
| C[C@@H]1O[C@@H](O[C@H]2[C@H](O[C@H]3CC[C@@]4(C)C(CC[C@]5(C)C4CC=C4[C@@H]6CC(C)(C)CC[C@]6(C(=O)O)CC[C@]45C)[C@]3(C)CO)OC[C@H](O)[C@@H]2O)[C@H](O)[C@H](O[C@@H]2OC[C@@H](O)[C@H](O)[C@H]2O)[C@H]1O (stereo not given in full) | -3.86% [at 9.29 µM] (inactive) |  |  |
| CC1=C(C)C(=O)OC(C(C)C2C(O)CC3C4C5OC5C5(O)CC(OC6OC(CO)C(O)C(O)C6O)CC(O)C5(C)C4CCC32C)C1 (stereo not given) |  |  | inactive [at 17.3 µM] |
| COC(=O)c1ccc(O[C@@H]2O[C@H](CO)[C@@H](O)[C@H](O)[C@H]2O)c(OC)c1 |  |  | inactive |
| CC(=O)NC(C(=O)OC1CCC(C)(C)C2CC=C3C(=O)OCC3(O)C12C)C(C)C (stereo not given) |  |  | inactive [at 17.3 µM] |
| CC1(CCC(=O)O)C(=O)C=CC23CC4CC(OC4(C)C2O)C13 (stereo not given) | 8.84% (inactive) |  |  |
| COC1CC(OC2CCC3(C)C(=CCC4C3CCC3(C)C(C(C)O)CCC43O)C2)OC(C)C1OC1OC(C)C(OC2OC(COC3OC(COC4OC(CO)C(O)C(O)C4O)C(O)C(O)C3O)C(O)C(O)C2O)C(OC)C1O (stereo not given) | 4.62% [at 9.29 µM] (inactive) |  |  |
| CC(C)CNC(=O)/C=C/CCCCc1ccc2c(c1)OCO2 | 4.07% (inactive) |  |  |
| COC(=O)C1=CO[C@@H](O[C@@H]2O[C@H](CO[C@@H]3O[C@H](COC(=O)/C=C/c4ccc(O)cc4)[C@@H](O)[C@H](O)[C@H]3O)[C@@H](O)[C@H](O)[C@H]2O)[C@@H]2C(CO)=CC[C@H]12 |  |  | inactive [at 17.3 µM] |
